The sample as a whole holds a higher share of the strongest signals than the screen did.
Legend:
Assay in all cases: glycan array binding signal (z-score within array); higher = stronger binding
Conditions in all cases: glycan notation: IUPAC condensed, linker removed
[1] = target: Gal(b1-4)GlcNAc(b1-3)Gal(b1-4)[Fuc(a1-3)]GlcNAc(b1-3)Gal(b1-4)[Fuc(a1-3)]GlcNAc
Outline: (§1)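 Arrays were curated from the Consortium for Functional Glycomics database, 3228 in total, and kept only where the protein sequence was available. Binding is expressed as a within-array Z-score. This score was averaged across arrays of the same protein sequence at different concentrations or buffers and across linkers, and negative values can be read as non-binding.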

[2] = target: Gal(b1-4)GlcNAc(b1-3)[Fuc(a1-3)GlcNAc(b1-6)]Gal(b1-4)Glc
Outline: as §1

Gal3S(b1-4)GlcNAc = target: Gal3S(b1-4)GlcNAc
Outline: as §1

[3] = target: GalNAc(a1-3)GalNAc(b1-3)Gal(a1-4)Gal(b1-4)Glc
Outline: as §1

[4] = target: GalNAc(b1-3)Gal(a1-4)Gal(b1-4)GlcNAc
Outline: as §1

[5] = target: GlcNAc(b1-2)Man(a1-3)[GlcNAc(b1-4)][GlcNAc(b1-2)Man(a1-6)]Man(b1-4)GlcNAc(b1-4)[Fuc(a1-6)]GlcNAc
Outline: as §1

[6] = target: GlcNAc(b1-2)[GlcNAc(b1-4)]Man(a1-3)[GlcNAc(b1-4)][GlcNAc(b1-2)Man(a1-6)]Man(b1-4)GlcNAc(b1-4)GlcNAc
Outline: as §1

[7] = target: GlcNAc(b1-3)Gal(b1-4)GlcNAc(b1-3)[GlcNAc(b1-3)Gal(b1-4)GlcNAc(b1-3)]GalNAc
Outline: as §1

GlcNAc(b1-3)GalNAc = target: GlcNAc(b1-3)GalNAc
Outline: as §1

[8] = target: GlcNAc(b1-4)GlcNAc(b1-4)GlcNAc(b1-4)GlcNAc(b1-4)GlcNAc
Outline: as §1

Man(a1-3)[Man(a1-6)]Man = target: Man(a1-3)[Man(a1-6)]Man
Outline: as §1

Neu5Ac(a2-3)Gal = target: Neu5Ac(a2-3)Gal
Outline: as §1

[9] = target: Neu5Ac(a2-3)Gal(b1-3)GalNAc(b1-3)Gal(a1-4)Gal(b1-4)Glc
Outline: as §1

[10] = target: Neu5Ac(a2-3)Gal(b1-3)GlcNAc(b1-2)Man(a1-3)[GlcNAc(b1-4)][Neu5Ac(a2-3)Gal(b1-3)GlcNAc(b1-2)Man(a1-6)]Man(b1-4)GlcNAc(b1-4)GlcNAc
Outline: as §1

[11] = target: Neu5Ac(a2-3)Gal(b1-3)[Fuc(a1-4)]GlcNAc
Outline: as §1

[12] = target: Neu5Ac(a2-3)Gal(b1-4)GlcNAc(b1-3)Gal(b1-4)GlcNAc
Outline: as §1

[13] = target: Neu5Ac(a2-3)Gal(b1-4)GlcNAc(b1-3)Gal(b1-4)GlcNAc(b1-3)Gal(b1-4)GlcNAc
Outline: as §1

[14] = target: Neu5Ac(a2-3)Gal(b1-4)GlcNAc(b1-3)Gal(b1-4)GlcNAc(b1-3)GalNAc
Outline: as §1

[15] = target: Neu5Ac(a2-3)Gal(b1-4)[Fuc(a1-3)]GlcNAc(b1-6)[Neu5Ac(a2-3)Gal(b1-3)]GalNAc
Outline: as §1

Neu5Ac(a2-6)Gal(b1-4)Glc = target: Neu5Ac(a2-6)Gal(b1-4)Glc
Outline: as §1

[16] = target: Neu5Ac(a2-6)Gal(b1-4)GlcNAc(b1-2)Man(a1-3)[GlcNAc(b1-4)][Neu5Ac(a2-6)Gal(b1-4)GlcNAc(b1-2)Man(a1-6)]Man(b1-4)GlcNAc(b1-4)GlcNAc
Outline: as §1

[17] = target: Neu5Ac(a2-6)Gal(b1-4)GlcNAc(b1-2)Man(a1-3)[Man(a1-6)]Man(b1-4)GlcNAc(b1-4)GlcNAc
Outline: as §1

[18] = target: Neu5Ac(a2-6)Gal(b1-4)GlcNAc(b1-6)[Gal(b1-3)]GalNAc
Outline: as §1

[19] = target: Neu5Ac(a2-8)Neu5Ac(a2-3)Gal(b1-3)GalNAc(b1-4)[Neu5Ac(a2-3)]Gal(b1-4)Glc
Outline: as §1

[20] = target: Neu5Ac(a2-8)Neu5Ac(a2-3)Gal(b1-4)GlcNAc
Outline: as §1

[21] = target: Neu5Gc(a2-3)Gal(b1-4)GlcNAc
Outline: as §1

[22] = target: Neu5Gc(a2-3)Gal(b1-4)GlcNAc(b1-3)Gal(b1-4)GlcNAc(b1-2)Man(a1-3)[Neu5Gc(a2-3)Gal(b1-4)GlcNAc(b1-3)Gal(b1-4)GlcNAc(b1-2)Man(a1-6)]Man(b1-4)GlcNAc(b1-4)GlcNAc
Outline: as §1

[23] = target: Neu5Gc(b2-6)Gal(b1-4)GlcNAc
Outline: as §1

B1: PX9961V-pdi-562-26-562 (Parabacteroides distasonis) (protein)
chain: EIFSEITTDNYYQNSNNIYAALVNNYAKAFSTGWSDARYFLQEVTADQLMIPTRGKHGYNGGEYVRLHEHKWTVEENFVYNGWAAPFQGIALCNNTLSDFENLDFSTFKLTEETKNEYIAELRALRVWNYMFLIDFFRHVPIVTDIEEVKAQSTPLEVFNFMESELLAILPDLPKNRGVSRFDQAGVASILVRLYLNAEKWIGISKYDECEQMAQAILDGKYGEYSIDPDYRGPFRSGINGYRSKENIMEFAIKKNYFEASWLYNMWMHYQDRYSLDNDWQGWNGGNLAPSRDLYGNLYQDKLGMPFEKFPDGDIRKKAFRVISNDGDYEGFFLMGTQYKFDYEKGYGFTDEVITGTEEYNGKPLVYVDQVGRFSEGETGLAKGSHVIYGEENTGYRLIKFPWLPQSKDLFQMNSIPEIRLAEIYYSLAECKYRSGDKIGAARLLDVVRKRYYKAEDWSKFSYESNISKLTDDEFVDELGREFIGERHRRIDLIRWNRFSEGAWWDKTPDATNQDVFPIPYRALNANPLLKQTTAGF
glycan array binding signal (z-score) [1]: -0.412
glycan array binding signal (z-score) [2]: -0.429
glycan array binding signal (z-score) (Gal3S(b1-4)GlcNAc): -0.447
glycan array binding signal (z-score) [3]: -0.432
glycan array binding signal (z-score) [4]: -0.339
glycan array binding signal (z-score) [5]: -0.145
glycan array binding signal (z-score) [6]: -0.324
glycan array binding signal (z-score) [7]: -0.471
glycan array binding signal (z-score) (GlcNAc(b1-3)GalNAc): -0.21
glycan array binding signal (z-score) [8]: 0.049
glycan array binding signal (z-score) (Man(a1-3)[Man(a1-6)]Man): -0.443
glycan array binding signal (z-score) (Neu5Ac(a2-3)Gal): -0.711
glycan array binding signal (z-score) [9]: -0.516
glycan array binding signal (z-score) [10]: 0.213
glycan array binding signal (z-score) [11]: -0.598
glycan array binding signal (z-score) [12]: -0.53
glycan array binding signal (z-score) [13]: -0.516
glycan array binding signal (z-score) [14]: -0.319
glycan array binding signal (z-score) [15]: 2.66
glycan array binding signal (z-score) (Neu5Ac(a2-6)Gal(b1-4)Glc): -0.644
glycan array binding signal (z-score) [16]: -0.373
glycan array binding signal (z-score) [17]: -0.231
glycan array binding signal (z-score) [18]: -0.27
glycan array binding signal (z-score) [19]: -0.606
glycan array binding signal (z-score) [20]: -0.574
glycan array binding signal (z-score) [21]: 0.017
glycan array binding signal (z-score) [22]: -0.054
glycan array binding signal (z-score) [23]: -0.322

Reference: the supplement of paper PMC8728848
